# An excerpt weighted towards active compounds, which were near 2.9% of everything screened.
# MEKK3 PB1 HTS: MEKK3-MEK5 PB1 interaction, increase or decrease; 290,000 tested, 1.4% active; bead-based flow cytometry, Alexa488-MEK5 binding to MEKK3; actives lie on both sides; 0 = blocked by unlabeled MEK5, 100 = vehicle; binding response (% of control), % at 10 µM; AID 1529; Q99759;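 active = binding response more than 3 SD above or below the average of its plate-row segment, actives on both sides; inconclusive = wells at one plate position flagged as instrument error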;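 note: Alexa488 bead fluorescence after subtracting the streptavidin-only scavenger bead signal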
# Target sequence (Q99759 whole entry, looked up): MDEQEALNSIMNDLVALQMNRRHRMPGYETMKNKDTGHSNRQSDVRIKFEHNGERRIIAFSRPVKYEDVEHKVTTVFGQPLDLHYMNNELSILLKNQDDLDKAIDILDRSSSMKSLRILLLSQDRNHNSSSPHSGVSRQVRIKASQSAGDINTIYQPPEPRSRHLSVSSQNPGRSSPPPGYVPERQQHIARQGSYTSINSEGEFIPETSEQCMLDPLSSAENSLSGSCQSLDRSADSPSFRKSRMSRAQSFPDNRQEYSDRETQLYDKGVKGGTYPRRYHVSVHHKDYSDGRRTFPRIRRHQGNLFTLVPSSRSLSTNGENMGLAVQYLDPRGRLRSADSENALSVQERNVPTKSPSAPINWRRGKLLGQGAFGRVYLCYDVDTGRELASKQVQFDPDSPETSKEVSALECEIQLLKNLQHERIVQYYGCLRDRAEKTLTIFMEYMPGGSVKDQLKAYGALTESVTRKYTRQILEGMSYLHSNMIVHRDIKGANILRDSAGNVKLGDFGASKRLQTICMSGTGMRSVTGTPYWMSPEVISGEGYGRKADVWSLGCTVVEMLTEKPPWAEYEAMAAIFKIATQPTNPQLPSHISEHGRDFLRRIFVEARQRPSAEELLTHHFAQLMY
# dFosB act-1: enhances mouse delta FosB homodimer DNA binding; P13346; purified delta FosB, TAMRA-CDK5 oligo fluorescence polarization; percent of positive-control signal above neutral wells; activation, % at 25 µM; 340,000 tested, 0.99% active; AID 493131;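 active = mean activation above about 17%, with every replicate also reaching it, limit read from the data, passing the limit was not always enough; inconclusive = only one of the two conditions met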
# MEKK2wt PB1 HTS: raises or lowers MEK5 binding to wildtype human MEKK2 PB1 domain; Q9Y2U5; bead flow cytometry, Alexa488-MEK5 binding to MEKK2 WT; actives lie on both sides; binding response (% of control), % at 10 µM; 290,000 tested, 1.1% active; in the data active = binding response below about 67% or above about 130%; inconclusive = no clear call, values can overlap the other calls; inactive = in between
# FID counter: counter-screen for HCV NS3 helicase inhibitors: DNA intercalator displacement; 290,000 tested, 0.17% active; DNA fluorescent intercalator displacement, fluorescence; inhibition, % at 7.9 µM; in the data active = inhibition above about 37%;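 note: 0% = vehicle and 100% = reference compound; higher means more ethidium bromide displaced from hairpin DNA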
# MEKK2 mut-MEK5: signal of MEK5 binding to mutant human MEKK2 PB1 domain | bead flow cytometry, Alexa488-MEK5 binding to MEKK2 mutant | percent response, % at 10 µM | 290,000 tested, 0.35% active; in the data active = percent response above about 24%, passing the limit was not always enough
# dFosB act-2: activators of mouse delta FosB homodimer DNA binding; shares compounds with dFosB act-1; purified delta FosB, TAMRA-CDK5 oligo fluorescence polarization; normalised: neutral wells 0, positive control 100; activation, % at 24.9 µM; 2,400 tested, under 10 active;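 active = highest replicate activation at or above 34% and every replicate reaching that threshold; inconclusive = meets only one of the two criteria; inactive = meets neither criterion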;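 note: higher polarization means more probe DNA bound by delta FosB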
# * = called active by the depositor; ? = inconclusive; nt = no result shown.
SMILES,MEKK3 PB1 HTS,dFosB act-1,MEKK2wt PB1 HTS,FID counter,MEKK2 mut-MEK5,dFosB act-2
O=C(NCc1ccc2c(c1)OCO2)c1cc(-c2cc(Cl)ccc2O)n[nH]1,106,?,101,-10,0,nt
O=C(CCCCn1c(=S)[nH]c2ccsc2c1=O)NCc1ccc2c(c1)OCO2,93,125*,87,-20,-11,1
O=C(CCS(=O)(=O)Cc1ccccc1F)NCc1ccccc1Cl,105,18*,102,-5,0,-2
c1ccc(N2CCCCC2)c(Nc2nc3ccccc3n3cnnc23)c1,106,-8,99,-2,4,nt
N#Cc1cc2c(nc1SC1CCCCC1O)CCCC2 (configuration not stated),102,-3,108,-19,10,nt
O=C(CCC(=O)OCc1ccc(Br)cc1)Nc1ccccc1,95,-9,95,6,-2,nt
CCOc1ccc(CN(C)CC(=O)Nc2ccccc2C(=O)NC2CC2)cc1,nt,-11,nt,nt,nt,nt
C=CCN(C(=O)CNC(=O)c1ccco1)C(C(=O)NC1CCCCC1)c1cccnc1 (configuration not stated),99,-8,101,-11,0,nt
COc1ccccc1/C=C/C(=O)NC(=S)Nc1ccc(S(=O)(=O)N(C)c2ccccc2)cc1,111,24*,104,-4,-2,1
CCCCNc1ccc(C(=O)OCCOCCOCCOCCOCCOCCOCCOCCOCCOC)cc1,nt,-4,nt,nt,nt,nt
CCc1ccc(NC(=O)CSc2nc3ncc(Br)cc3[nH]2)cc1,97,19*,95,-9,-6,0
Cc1ccnc(NC(=O)c2cccc(NC(=O)c3ccc(Cl)c(Cl)c3)c2)c1,nt,48*,nt,nt,nt,-2
Cc1cccc(-n2ncc3c(=O)[nH]c(SCC(=O)N4CC(=O)Nc5ccccc54)nc32)c1,nt,47*,nt,nt,nt,4
O=C(O)c1c(-c2ccc(Cl)cc2)cn2ccccc12,96,1,89,5,-8,nt
COc1ccc(-c2cc3c(=O)n(CC(=O)Nc4ccc(C(C)=O)cc4)ncn3n2)cc1,96,74*,100,-11,-1,-2
CC(CCc1ccccc1)NS(=O)(=O)c1ccc(Cl)c(C(=O)O)c1 (configuration not stated),103,-3,96,-20,0,nt
COc1ccccc1CNS(=O)(=O)c1ccc2c(c1)CCCN2C(C)=O,102,2,101,-19,6,nt
O=C(Nc1cc(N2CCOCC2)ncn1)NC1(C(F)(F)F)Oc2ccccc2O1,104,33*,102,1,1,-3
CC(C)(C)c1cc(C(=O)N/N=C/c2cc3c(cc2Br)OCO3)n[nH]1,104,27*,100,-27,1,4
Cc1ccc(NC(=O)c2ncc(Cl)c(Cl)c2Cl)cc1C,96,26*,97,-13,-3,0
Nc1nc(N2CCN(C/C=C/c3ccccc3)CC2)nc2ccccc12,101,5,114,13,13,nt
O=C(CSc1nc2ccccc2c(=O)n1Cc1ccc(F)cc1)NCc1cccs1,89,35*,89,-4,-3,-2
CCn1cc(Br)c(C(=O)Nc2sc3c(c2C(N)=O)CCCC3)n1,101,76*,106,2,7,0
CCCCC(CC)C1OCC(C[N+]2(C)CCOCC2)O1 (configuration not stated),105,3,104,1,0,nt
O=C(/C=C/c1ccccc1Cl)Nc1ccc2c(c1)C(=O)NC2=O,102,20*,102,-7,-2,0
CC(C)OC(=O)CC12CN(C)CC(CC(=O)OC(C)C)(CN(C)C1)C2=O,99,9,101,-2,9,nt
Cc1ccc(C)c(C(=O)OCC(=O)Nc2cccc(S(=O)(=O)NC3=NCCCCC3)c2)c1,105,-19,99,-26,-2,nt
CC1Cc2cc(-c3csc(NC(=O)Cc4cccs4)n3)ccc2N1S(C)(=O)=O (configuration not stated),nt,-2,nt,2,nt,nt
COc1ccc(C2=C/C(=C/c3cccnc3)C(=O)O2)cc1OC,97,-7,96,-15,-2,nt
CC1CCN(Cc2ccc(-c3nnn(CC(=O)Nc4ccccc4Cl)n3)cc2)CC1,103,-18,108,8,-3,nt
